The whole screen tested about 39,000 compounds, of which about 3,300 (8.5%) were called active. For the sample, actives were picked, then their nearest neighbours and some compounds at random.

This assay relates to HepG2. Kind of assay: cytotoxicity call (relative viability < 0.9). To be noted: 10 µM.
For the molecule `COc1cc(F)c(F)c(Nc2ccc(I)cc2F)c1NS(=O)(=O)C1(C[C@H](O)CO)CC1`, the cytotoxicity call was “inactive”.

As to `C[C@@H]1CCCCO[C@@H](CN(C)C(=O)Nc2ccc(C(F)(F)F)cc2)[C@H](C)CN([C@@H](C)CO)C(=O)c2cc(NC(=O)Nc3ccc(F)cc3)ccc2O1`, the cytotoxicity call was “inactive”.

Turning to `O=C(C[C@H]1CC[C@H]2[C@@H](COC[C@@H](O)CN2S(=O)(=O)c2ccc(F)cc2)O1)NCCN1CCCCC1`, the cytotoxicity call is “inactive”.

As for `C[C@@H]1CCCCO[C@@H](CN(C)Cc2ccc(C(F)(F)F)cc2)[C@@H](C)CN([C@H](C)CO)C(=O)c2cc(NC(=O)Nc3ccccc3)ccc2O1`, the cytotoxicity call is “inactive”.

In the case of `C[C@@H]1CCCCO[C@@H](CN(C)Cc2ccc(C(F)(F)F)cc2)[C@H](C)CN([C@@H](C)CO)C(=O)c2cc(NC(=O)c3ccccc3)ccc2O1`, the cytotoxicity call was “inactive”.

Take `C[C@@H]1CCCCO[C@H](CN(C)Cc2ccccc2)[C@H](C)CN([C@@H](C)CO)C(=O)c2cc(NC(=O)C3CCCCC3)ccc2O1`: the cytotoxicity call is “inactive”.

Regarding `COc1ccc(S(=O)(=O)Nc2cccc3c2O[C@H](CN(C)C(=O)NC(C)C)[C@H](C)CN([C@@H](C)CO)C3=O)cc1`, the cytotoxicity call is “inactive”.

For `C[C@@H]1CN([C@H](C)CO)C(=O)c2cc(C#Cc3cccc(F)c3)cnc2O[C@@H]1CN(C)Cc1ccccn1`, the cytotoxicity call is “inactive”.

`C[C@@H]1CN([C@H](C)CO)S(=O)(=O)c2ccc(C#Cc3ccncc3)cc2O[C@@H]1CN(C)S(=O)(=O)c1ccc(F)cc1`: the cytotoxicity call was “active”.

Consider `C[C@@H]1CCCCO[C@@H](CN(C)C(=O)Nc2ccc(C(F)(F)F)cc2)[C@H](C)CN([C@@H](C)CO)C(=O)c2cc(NC(=O)Cc3ccccc3)ccc2O1`, for which the cytotoxicity call is “inactive”.

Regarding `CO[C@@H]1[C@H](O)[C@@H](CO)O[C@H]1n1cc(C)c(N)nc1=O`, the cytotoxicity call was “inactive”.

Take `COc1ccc(S(=O)(=O)N(C)C[C@H]2Oc3ccc(NC(=O)Cc4ccccc4)cc3C(=O)N([C@@H](C)CO)C[C@@H]2C)cc1`: the cytotoxicity call was “inactive”.

`COC(=O)[C@@H](Cc1ccccc1)N[C@H](/C=C/C1CC1)[C@@H](O)CCn1cc(-c2ccc(C(=O)NO)s2)nn1`: the cytotoxicity call was “active”.

As for `C[C@@H]1CCCCO[C@@H](CN(C)CC2CC2)[C@@H](C)CN([C@H](C)CO)C(=O)c2cc(NC(=O)Nc3ccc(C(F)(F)F)cc3)ccc2O1`, the cytotoxicity call is “active”.

Regarding `C[C@@H]1CN([C@@H](C)CO)C(=O)c2cc(NS(=O)(=O)c3cn(C)cn3)ccc2O[C@@H](C)CCCCO[C@H]1CN(C)C(=O)Nc1cccc2ccccc12`, the cytotoxicity call was “inactive”.

As to `C[C@H]1CN([C@@H](C)CO)C(=O)Cc2cc(NC(=O)NC3CCCCC3)ccc2O[C@@H]1CN(C)S(=O)(=O)c1cn(C)cn1`, the cytotoxicity call was “inactive”.

On to `Cc1cc2nc3c(=O)[nH]c(=O)nc-3n(CC(O)C(O)C(O)COP(=O)([O-])O)c2cc1C.[Na+]` (stereo unspecified), for which the cytotoxicity call is “active”.

With `C[C@@H]1CN([C@H](C)CO)C(=O)Cc2cc(NC(=O)c3ccncc3)ccc2O[C@@H]1CN(C)S(=O)(=O)c1ccc(Cl)cc1`, the cytotoxicity call is “inactive”.

On to `NCC[C@H]1CC[C@H](NC(=O)C2CCC2)[C@@H](CO)O1`, for which the cytotoxicity call is “inactive”.

`O=C1CN(N=Cc2ccc(-c3ccc([N+](=O)[O-])cc3)o2)C(=O)[N-]1.[Na+]`: the cytotoxicity call is “inactive”.

For the molecule `COC(=O)C1=C(C)NC(C)=C(C(=O)OCC(C)C)C1c1ccccc1[N+](=O)[O-]` (stereo unspecified), the cytotoxicity call was “inactive”.

With `C[C@@H](C(=O)N(C)C[C@H]1OCc2ccccc2-c2c(n(C)c3ccccc23)C(=O)N([C@@H](C)CO)C[C@@H]1C)c1ccccc1`, the cytotoxicity call is “inactive”.

As for `C[C@H](CO)N1C[C@H](C)[C@H](CN(C)C(=O)Nc2cccc(C(F)(F)F)c2)OCc2ccccc2-c2c(n(C)c3ccccc23)C1=O`, the cytotoxicity call was “inactive”.

With `C[C@@H]1CN([C@@H](C)CO)C(=O)c2cccc(NC(=O)c3ccncc3)c2O[C@H]1CN(C)S(=O)(=O)c1cccs1`, the cytotoxicity call is “inactive”.

Take `CC(C)CC#Cc1ccc2c(c1)O[C@H](CN(C)C(=O)NC1CCCC1)[C@@H](C)CN([C@H](C)CO)S2(=O)=O`: the cytotoxicity call was “inactive”.

`C[C@@H]1CCCCO[C@@H](CN(C)S(=O)(=O)c2ccc(Cl)cc2)[C@@H](C)CN([C@H](C)CO)C(=O)c2cc(NC(=O)c3ccccc3)ccc2O1`: the cytotoxicity call is “inactive”.

Regarding `C[C@@H]1CN([C@@H](C)CO)C(=O)c2cc(N(C)C)ccc2O[C@@H](C)CCCCO[C@@H]1CN(C)Cc1ccc(C(F)(F)F)cc1`, the cytotoxicity call was “inactive”.

With `COc1ccc(CN(C)C[C@@H]2OCCCC[C@@H](C)Oc3ccc(NC(=O)NC4CCCCC4)cc3C(=O)N([C@H](C)CO)C[C@H]2C)cc1`, the cytotoxicity call was “inactive”.

In the case of `COc1ccc(S(=O)(=O)Nc2cccc3c2O[C@H](CN(C)Cc2ccc(Cl)c(Cl)c2)[C@H](C)CN([C@@H](C)CO)C3=O)cc1`, the cytotoxicity call was “active”.

For the molecule `O=C(NCO)c1ccc([N+](=O)[O-])cc1`, the cytotoxicity call was “inactive”.

Take `O=C1CCC(C(=O)N2CSCC2C(=O)O)N1` (stereo unspecified): the cytotoxicity call is “active”.

Regarding `COc1ccc(S(=O)(=O)Nc2cccc3c2O[C@@H](CN(C)Cc2ccc(-c4ccccc4)cc2)[C@@H](C)CN([C@@H](C)CO)C3=O)cc1`, the cytotoxicity call was “inactive”.

Turning to `O=C(c1cccc2ccccc12)N(C1CCCC1)C1CCCC1`, the cytotoxicity call is “inactive”.

Regarding `OCc1ccccc1O`, the cytotoxicity call is “inactive”.

Consider `CC(C=CC1(O)C(C)=CC(=O)CC1(C)C)=CC(=O)O` (mixture of isomers) [ABSCISIC ACID (cis,trans; +/-) ], for which the cytotoxicity call is “inactive”.

As to `O=C(O)c1ccc2c(ccc3nn(-c4ccc(/C=C/c5ccc(-n6nc7ccc8cc(C(=O)O)ccc8c7n6)cc5S(=O)(=O)O)c(S(=O)(=O)O)c4)nc32)c1`, the cytotoxicity call is “inactive”.

For the molecule `CC(C)NC(=O)N(C)C[C@@H]1Oc2c(NS(=O)(=O)c3ccc(Cl)cc3)cccc2C(=O)N([C@H](C)CO)C[C@H]1C`, the cytotoxicity call is “inactive”.

For the molecule `CC(C)NC(=O)N(C)C[C@@H]1Oc2ccc(NS(=O)(=O)c3ccc(Cl)cc3)cc2C(=O)N([C@@H](C)CO)C[C@H]1C`, the cytotoxicity call was “inactive”.

Take `C[C@@H]1CCCCO[C@@H](CN(C)Cc2ccc(Cl)c(Cl)c2)[C@H](C)CN([C@H](C)CO)C(=O)c2cc(NC(=O)Nc3ccc(F)cc3)ccc2O1`: the cytotoxicity call was “inactive”.

For the molecule `Cc1noc(C)c1S(=O)(=O)N(C)C[C@H]1Oc2ccc(NC(=O)CCN3CCOCC3)cc2CC(=O)N([C@@H](C)CO)C[C@H]1C`, the cytotoxicity call was “inactive”.

Turning to `O=C(C[C@H]1CC[C@@H]2[C@H](COC[C@H](O)CN2S(=O)(=O)c2ccc(F)cc2)O1)N[C@H]1CCN(Cc2ccccc2)C1`, the cytotoxicity call is “inactive”.

As to `C[C@H]1CN([C@@H](C)CO)C(=O)c2cc(C#CC3CCCCC3)cnc2O[C@@H]1CN(C)C(=O)c1ccncc1`, the cytotoxicity call is “inactive”.

As to `COCCOC(=O)N1C(=O)[C@@]2(c3cc(C#CCCO)ccc31)[C@H](C(=O)NC[C@H](O)c1ccccc1)[C@H]1C(=O)O[C@H](c3ccccc3)[C@H](c3ccccc3)N1[C@@H]2c1ccccc1OCCO`, the cytotoxicity call was “inactive”.

Turning to `Cc1ccc(S(=O)(=O)Nc2ccc3c(c2)C(=O)N([C@H](C)CO)C[C@@H](C)[C@@H](CN(C)S(=O)(=O)c2ccc(Cl)cc2)OCCCC[C@@H](C)O3)cc1`, the cytotoxicity call is “inactive”.

On to `C[C@@H]1CN([C@H](C)CO)S(=O)(=O)c2ccc(C#Cc3ccncc3)cc2O[C@@H]1CN(C)C(=O)c1ccncc1`, for which the cytotoxicity call was “active”.

`C[C@@H]1CN([C@H](C)CO)C(=O)c2cc(NC(=O)c3ccccc3)ccc2O[C@@H](C)CCCCO[C@@H]1CN(C)Cc1ccncc1`: the cytotoxicity call is “inactive”.

`O=C(C[C@@H]1CC[C@@H]2[C@H](COC[C@@H](O)CN2C(=O)Nc2ccc(Cl)cc2)O1)NC1Cc2ccccc2C1`: the cytotoxicity call is “active”.

For `Cn1cnc(S(=O)(=O)N2C[C@@H](O)COC[C@H]3O[C@H](CC(=O)NCc4ccc(F)cc4)CC[C@@H]32)c1`, the cytotoxicity call was “inactive”.

In the case of `COc1ccc(NC(=O)N(C)C[C@@H]2Oc3ncc(C#C[C@@H](C)O)cc3C(=O)N([C@@H](C)CO)C[C@@H]2C)cc1`, the cytotoxicity call is “inactive”.

`CC(C)(C)[S@](=O)N1Cc2cc(C(=O)NCC(F)(F)F)nc(-c3cccc(-c4cccc(F)c4)c3)c2[C@@H]1CCO`: the cytotoxicity call is “active”.

Take `COCC(=O)Nc1c(I)c(C(=O)NC[C@@H](O)CO)c(I)c(C(=O)N(C)C[C@@H](O)CO)c1I`: the cytotoxicity call is “inactive”.

For `Cc1noc(C)c1S(=O)(=O)Nc1ccc2c(c1)C(=O)N([C@@H](C)CO)C[C@@H](C)[C@@H](CN(C)Cc1ccccc1)OCCCC[C@H](C)O2`, the cytotoxicity call is “inactive”.

Regarding `C[C@@H]1CN([C@H](C)CO)C(=O)c2cc(NC(=O)Nc3cccc4ccccc34)ccc2O[C@@H]1CN(C)Cc1ccc(Oc2ccccc2)cc1`, the cytotoxicity call is “active”.

Turning to `CN(C)CCC(c1ccccc1)c1ccccn1.O=C(O)C=CC(=O)O` (stereo unspecified), the cytotoxicity call was “inactive”.

With `C[C@H]1CN([C@@H](C)CO)C(=O)c2cc(NC(=O)Cn3cnnn3)ccc2O[C@H]1CN(C)S(=O)(=O)c1ccc(F)cc1`, the cytotoxicity call is “inactive”.

Consider `C[C@H]1CN([C@@H](C)CO)C(=O)Cc2cc(NC(=O)c3ccncc3)ccc2O[C@@H]1CN(C)Cc1ccncc1`, for which the cytotoxicity call is “inactive”.

As to `CN1CCN(C(=O)C[C@H]2CC[C@H]3[C@@H](COC[C@@H](O)CN3C(=O)C3CCCC3)O2)CC1`, the cytotoxicity call was “inactive”.

With `CCCCC(O)c1ccccc1` (stereo unspecified), the cytotoxicity call was “inactive”.

For the molecule `C[C@]12C[C@@H]3C[C@](C)(C1)C[C@@](N)(C3)C2`, the cytotoxicity call was “inactive”.

Regarding `COc1ccc2c3c([nH]c2c1)[C@@H](CO)N(C[C@]13CCN(CC1)C(=O)Nc1cccc(c1)F)C(=O)c1ccccc1`, the cytotoxicity call was “inactive”.

As for `O=C(CCc1cn(CC(=O)N2CCC3(CC2)C(=O)NCN3c2ccccc2)nn1)NO`, the cytotoxicity call was “active”.

The values above are taken from the antibiotic and cytotoxicity screens of Wong et al. (2023).
